Laboratory results: PubChem BioAssay (EPA / NIEHS)
The source made the active and inactive calls. Rule for the calls: active = hit-call score of the fitted dose curve at least 0.9, where 1 is the maximum; inactive = score below 0.9.

read-out: NAD(P)H dehydrogenase [quinone] 1 (NQO1), NQO1 (gene 1728); assay: LTEA_HepaRG_NQO1: Life Technologies and Expression Analysis (LTEA) Assay for NAD(P)H dehydrogenase [quinone] 1 (NQO1) using HepaRG (AID 2283526); conditions: mRNA level, 48 h; actives raise or lower the signal
Experimental: LTEA_HepaRG is a cell based, multiplexed-readout assay that uses HepaRG, a human liver cell line, with measurements taken at 48 hours after chemical dosing on a 96-well plate.LTEA_HepaRG_NQO1 is one of 102 assay component(s) measured in the LTEA HepaRG cell culture assay. It is a marker of Diseases associated with NQO1 include Tardive Dyskinesia and Childhood Leukemia.Data from the assay component LTEA_HepaRG_NQO1 was analyzed into 1 endpoint. This assay endpoint, LTEA_HepaRG_NQO1, was analyzed with bidirectional fitting relative to DMSO as the negative control and baseline of activity. Using a type of inducible reporter, measures of mRNA induction for gain or loss-of-signal activity can be used to understand regulation of transcription factor activity. To generalize the intended target to other relatable targets, this assay endpoint is annotated to the oxidoreductase intended target family, where the subfamily is quinone-acceptor.
A total of 1060 chemcials from the ToxCast library were tested in eight-point concentration-response experiments. Cell culture and cytotoxicity assays were conducted at Thermo Fisher Scientific's Custom Services facility (Madison, WI). A single lot of human HepaRG cells (Thermo Fisher Scientific, Frederick, MD) was used for the cell culture experiments. 96-well format collagen type I coated plates of human HepaRG cells were prepared using established methods. Briefly, cryopreserved HepaRG cells were thawed, plated at a density of approximately 100,000 cells/well in HepaRG Thaw, Plate, and General Purpose media (HPRG770, Thermo Fisher Scientific), and incubated for 48 hours. 0.5% DMSO was selected as vehicle control to balance the requisite need of DMSO in HepaRG cultures to maintain differentiation (for example, baseline metabolism, proportions of hepatocytes vs. cholangiocytes), while enabling further hepatic receptor pathway activation (for example, PXR and CAR) in response to chemical exposure. 48 hours after plating, the culture medium was replaced with HepaRG Serum-Free Incudtion Media. Cells were exposed to each test chemical in duplicate and maintained in CO2 incubators for another 48 hours. Chemical plates were thawed to room temperature and 200x concentrations of treatment groups were prepared. 8-point conentration-reponse curves were made with the highest exposure at 100 uM, followed by half-log dilutions, all in 0.5% DMSO. Each test plate contained variouse controls, induction positive controls (1mM phenobarbital), cytotoxicity positive controls ([…] aflatoxin B1), vehicle controls (0.5% DMSO), and total lysis controls (0.5% DMSO). Cell morphology images were taken using an Essen IncuCyte FLR automated microscope, with six 96-well plates imaged in about 24 minutes. Images were captured and exported and JPEG files. Spent culture media was transfered to black-well plates for the LDH assay, and remaining media was sorted at -80 C for later use. Cells were treated with RLT buffer and frozen until shipped for gene expression analysis. Total RNA was isolated from the cell suspension in 75 uL of Buffer RLT (Qiagen, Germantown, MD 20874) by Quintiles/Expression Analysis (Durham, NC) using a custom isolation procedure. Total RNA from each plate well was transferred to a preamplification plate. Fluidigm's 96.96 Dynamic ArrayTM (Fluidigm, Amsterdam, the Netherlands) technology was used for gene expression analyses by quantitative reverse transcription polymerase chain reaction (qRT-PCR, performed by Quintiles/Expression Analysis, Durham, NC)89. Standard TaqManTM Assays (Applied Biosystems/ThermoFisher Scientific, Foster City, CA) were used to assess the expression of 93 genes selected based on their selectivity and sensitivity to important hepatic receptors known to be modulated by environmental chemicals; importance in human hepatocyte functionality; and hepatotoxicity. […]

| Compound | outcome | AC50 |
| --- | --- | --- |
| O=C(O)c1ccccc1C(c1ccc(O)cc1)c1ccc(O)cc1 | inactive |  |
| COc1ccc([N+](=O)[O-])cc1N | inactive |  |
| CCCCC(CC)COC(=O)CCCCC(=O)OCc1ccccc1 (stereo not given) | inactive |  |
| OCCC(F)(F)C(F)(F)C(F)(F)C(F)(F)C(F)(F)C(F)(F)F | inactive |  |
| CN1CCN(c2ccccc2/C=C2\SCCN(c3ccc(Cl)c(Cl)c3)C2=O)CC1 |  | 81.3 µM (active) |
| CCCCCCCCCCCCN1CCCC1=O | inactive |  |
| C#C[C@]1(O)CC[C@H]2[C@@H]3CCC4=CC(=O)CC[C@@H]4[C@H]3CC[C@@]21C | inactive |  |
| Oc1cc2ccccc2c2ccccc12 | inactive |  |
| CCCCCCCC(=O)O | inactive |  |
| c1ccc2cc3c(ccc4ccccc43)cc2c1 | inactive |  |
| CC1=C(/C=C/C(C)=C/C=C/C(C)=C/C(=O)O)C(C)(C)CCC1 |  | 11 µM (active) |
| CCN(CC)CCNc1ccc(CNC=O)c2sc3ccc(OC)cc3c(=O)c12 | inactive |  |
| OCCC(F)(F)C(F)(F)C(F)(F)C(F)(F)C(F)(F)C(F)(F)C(F)(F)C(F)(F)F | inactive |  |
| CN1CCC[C@H]1c1cccnc1 | inactive |  |
| CC(O)CO (stereo not given) | inactive |  |
| N#C[C@@H]1CC(F)(F)CN1C(=O)CNC1CC2CCC(C1)N2c1ncccn1 (stereo not given in full) | inactive |  |
| CCCCCCCCC(=O)O | inactive |  |
| CCCOC(=O)c1ccc(O)cc1 | inactive |  |
| OC1CCCCC1 | inactive |  |
| CCC(C)(C)C1CCC(O)CC1 (stereo not given) | inactive |  |

| Compound | outcome | AC50 |
| --- | --- | --- |
| CCCCCCC(=O)O | inactive |  |
| C=C(C)C(=O)OCCC(F)(F)C(F)(F)C(F)(F)C(F)(F)C(F)(F)C(F)(F)F | inactive |  |
| CC(C)(C)c1cccc(C(C)(C)C)c1O | inactive |  |
| CCCCC(CC)COC(=O)CCCCC(=O)OCC(CC)CCCC (stereo not given) | inactive |  |
| O=[N+]([O-])c1ccc(O)cc1 | inactive |  |
| CC(C)CCCCCCOC(=O)CCCCC(=O)OCCCCCCC(C)C | inactive |  |
| CC[C@H](c1ccc(O)cc1)[C@@H](CC)c1ccc(O)cc1 |  | 81.8 µM (active) |
| CC#C[C@]1(O)CC[C@H]2[C@@H]3CCC4=CC(=O)CCC4=C3[C@@H](c3ccc(N(C)C)cc3)C[C@@]21C | inactive |  |
| CC[C@H](C)[C@@H](C(=O)O)n1sc2ccccc2c1=O | inactive |  |
| CC(C)(C)CC(C)(C)c1ccc(O)c(-n2nc3ccccc3n2)c1 | inactive |  |
| CCCCCCCCCCCCCCCS(=O)(=O)Oc1ccccc1 | inactive |  |
| CC(=O)CC(C)(C)O | inactive |  |
| Nc1cccc2c(N)cccc12 | inactive |  |
| Cc1cc(C)c(O)c(C)c1 | inactive |  |
| CCc1nn(C2CCCCC2)c2cc(C3(C#N)CCC(C(=O)O)CC3)ccc12 (stereo not given) | inactive |  |
| CN(C)C=O | inactive |  |
| CCC(=C(c1ccc(O)cc1)c1ccc(OCCN(C)C)cc1)c1ccccc1 | inactive |  |
| O=C(OCCOCCOC(=O)c1ccccc1)c1ccccc1 | inactive |  |
| COC(=O)CCCCC(=O)OC | inactive |  |
| Oc1cccc(O)c1 | inactive |  |
